Biological target: AgAbp1
Assay: SPOT peptide array binding signal intensity (averaged, normalized) (arbitrary units (background-subtracted, floor 0; scale differs between SH3 domains)); higher = stronger binding of the SH3 domain to the peptide
Method in brief: (§1)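 The binding signal is the normalized, background-subtracted spot intensity averaged over replicates; its arbitrary units differ between domains. It was obtained by incubating 10 μg/ml GST-fused SH3 domains from four yeast species overnight at 4°C in TBS-based blocking buffer on cellulose membranes with synthetic 15-mer peptides, cysteines replaced by serines, then detecting with anti-GST antibody, HRP anti-mouse secondary and luminol.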

Binder | SPOT peptide array binding signal intensity
KKEKKPPKIPKKVYT | 2950

Biological target: AgBbc1
Assay: as above
Method in brief: as §1

Binder | SPOT peptide array binding signal intensity
KKEKKPPKIPKKVYT | 9.5

Biological target: AgBem1-D1
Assay: as above
Method in brief: as §1

Binder | SPOT peptide array binding signal intensity
KKEKKPPKIPKKVYT | 8

Biological target: AgBzz1-D1
Assay: as above
Method in brief: as §1

Binder | SPOT peptide array binding signal intensity
KKEKKPPKIPKKVYT | 253

Biological target: AgBzz1-D2
Assay: as above
Method in brief: as §1

Binder | SPOT peptide array binding signal intensity
KKEKKPPKIPKKVYT | 43

Biological target: AgCyk3
Assay: as above
Method in brief: as §1

Binder | SPOT peptide array binding signal intensity
KKEKKPPKIPKKVYT | ≤ 0

Biological target: AgFus1
Assay: as above
Method in brief: as §1

Binder | SPOT peptide array binding signal intensity
KKEKKPPKIPKKVYT | 1

Biological target: AgHof1
Assay: as above
Method in brief: as §1

Binder | SPOT peptide array binding signal intensity
KKEKKPPKIPKKVYT | 29.2

Biological target: AgHse1
Assay: as above
Method in brief: as §1

Binder | SPOT peptide array binding signal intensity
KKEKKPPKIPKKVYT | 35.5

Biological target: AgLsb1
Assay: as above
Method in brief: as §1

Binder | SPOT peptide array binding signal intensity
KKEKKPPKIPKKVYT | ≤ 0

Biological target: AgLsb4
Assay: as above
Method in brief: as §1

Binder | SPOT peptide array binding signal intensity
KKEKKPPKIPKKVYT | 1.5

Biological target: AgMyo5
Assay: as above
Method in brief: as §1

Binder | SPOT peptide array binding signal intensity
KKEKKPPKIPKKVYT | ≤ 0

Biological target: AgNbp2
Assay: as above
Method in brief: as §1

Binder | SPOT peptide array binding signal intensity
KKEKKPPKIPKKVYT | 19

Biological target: AgRvs167
Assay: as above
Method in brief: as §1

Binder | SPOT peptide array binding signal intensity
KKEKKPPKIPKKVYT | 2.5

Biological target: AgSho1
Assay: as above
Method in brief: as §1

Binder | SPOT peptide array binding signal intensity
KKEKKPPKIPKKVYT | 5

Biological target: AgSla1-D1-D2
Assay: as above
Method in brief: as §1

Binder | SPOT peptide array binding signal intensity
KKEKKPPKIPKKVYT | ≤ 0

Biological target: AgSla1-D3
Assay: as above
Method in brief: as §1

Binder | SPOT peptide array binding signal intensity
KKEKKPPKIPKKVYT | 4.5

Biological target: CaAbp1-D1
Assay: as above
Method in brief: as §1

Binder | SPOT peptide array binding signal intensity
KKEKKPPKIPKKVYT | 892

Biological target: CaAbp1-D2
Assay: as above
Method in brief: as §1

Binder | SPOT peptide array binding signal intensity
KKEKKPPKIPKKVYT | 1670

Biological target: CaBbc1
Assay: as above
Method in brief: as §1

Binder | SPOT peptide array binding signal intensity
KKEKKPPKIPKKVYT | 88.5

Biological target: CaBem1-D1
Assay: as above
Method in brief: as §1

Binder | SPOT peptide array binding signal intensity
KKEKKPPKIPKKVYT | 28

Biological target: CaBzz1-D1
Assay: as above
Method in brief: as §1

Binder | SPOT peptide array binding signal intensity
KKEKKPPKIPKKVYT | 1950

Biological target: CaBzz1-D2
Assay: as above
Method in brief: as §1

Binder | SPOT peptide array binding signal intensity
KKEKKPPKIPKKVYT | 2760

Biological target: CaCyk3
Assay: as above
Method in brief: as §1

Binder | SPOT peptide array binding signal intensity
KKEKKPPKIPKKVYT | ≤ 0

Biological target: CaFus1
Assay: as above
Method in brief: as §1

Binder | SPOT peptide array binding signal intensity
KKEKKPPKIPKKVYT | 99

Biological target: CaHof1
Assay: as above
Method in brief: as §1

Binder | SPOT peptide array binding signal intensity
KKEKKPPKIPKKVYT | 1

Biological target: CaHse1
Assay: as above
Method in brief: as §1

Binder | SPOT peptide array binding signal intensity
KKEKKPPKIPKKVYT | 110

Biological target: CaLsb1
Assay: as above
Method in brief: as §1

Binder | SPOT peptide array binding signal intensity
KKEKKPPKIPKKVYT | 0.25

Biological target: CaLsb4
Assay: as above
Method in brief: as §1

Binder | SPOT peptide array binding signal intensity
KKEKKPPKIPKKVYT | ≤ 0

Biological target: CaMyo5
Assay: as above
Method in brief: as §1

Binder | SPOT peptide array binding signal intensity
KKEKKPPKIPKKVYT | 1.5

Biological target: CaNbp2
Assay: as above
Method in brief: as §1

Binder | SPOT peptide array binding signal intensity
KKEKKPPKIPKKVYT | 10

Biological target: CaRvs167
Assay: as above
Method in brief: as §1

Binder | SPOT peptide array binding signal intensity
KKEKKPPKIPKKVYT | 2

Biological target: CaRvs167-3
Assay: as above
Method in brief: as §1

Binder | SPOT peptide array binding signal intensity
KKEKKPPKIPKKVYT | 4.5

Biological target: CaSho1
Assay: as above
Method in brief: as §1

Binder | SPOT peptide array binding signal intensity
KKEKKPPKIPKKVYT | 13

Biological target: CaSla1-D1-D2
Assay: as above
Method in brief: as §1

Binder | SPOT peptide array binding signal intensity
KKEKKPPKIPKKVYT | 79

Biological target: CaSla1-D3
Assay: as above
Method in brief: as §1

Binder | SPOT peptide array binding signal intensity
KKEKKPPKIPKKVYT | ≤ 0

Biological target: ScAbp1
Assay: as above
Method in brief: as §1

Binder | SPOT peptide array binding signal intensity
KKEKKPPKIPKKVYT | 901

Biological target: ScBbc1
Assay: as above
Method in brief: as §1

Binder | SPOT peptide array binding signal intensity
KKEKKPPKIPKKVYT | 1

Biological target: ScBem1-D1
Assay: as above
Method in brief: as §1

Binder | SPOT peptide array binding signal intensity
KKEKKPPKIPKKVYT | 16

Biological target: ScBzz1-D1
Assay: as above
Method in brief: as §1

Binder | SPOT peptide array binding signal intensity
KKEKKPPKIPKKVYT | 98

Biological target: ScBzz1-D2
Assay: as above
Method in brief: as §1

Binder | SPOT peptide array binding signal intensity
KKEKKPPKIPKKVYT | 9.5

Biological target: ScCyk3
Assay: as above
Method in brief: as §1

Binder | SPOT peptide array binding signal intensity
KKEKKPPKIPKKVYT | ≤ 0

Biological target: ScFus1
Assay: as above
Method in brief: as §1

Binder | SPOT peptide array binding signal intensity
KKEKKPPKIPKKVYT | ≤ 0

Biological target: ScHof1
Assay: as above
Method in brief: as §1

Binder | SPOT peptide array binding signal intensity
KKEKKPPKIPKKVYT | 1.5

Biological target: ScHse1
Assay: as above
Method in brief: as §1

Binder | SPOT peptide array binding signal intensity
KKEKKPPKIPKKVYT | 91

Biological target: ScLsb1
Assay: as above
Method in brief: as §1

Binder | SPOT peptide array binding signal intensity
KKEKKPPKIPKKVYT | 4.75

Biological target: ScLsb2
Assay: as above
Method in brief: as §1

Binder | SPOT peptide array binding signal intensity
KKEKKPPKIPKKVYT | 2

Biological target: ScLsb3
Assay: as above
Method in brief: as §1

Binder | SPOT peptide array binding signal intensity
KKEKKPPKIPKKVYT | 256

Biological target: ScLsb4
Assay: as above
Method in brief: as §1

Binder | SPOT peptide array binding signal intensity
KKEKKPPKIPKKVYT | ≤ 0

Biological target: ScMyo3
Assay: as above
Method in brief: as §1

Binder | SPOT peptide array binding signal intensity
KKEKKPPKIPKKVYT | ≤ 0

Biological target: ScMyo5
Assay: as above
Method in brief: as §1

Binder | SPOT peptide array binding signal intensity
KKEKKPPKIPKKVYT | 4.25

Biological target: ScNbp2
Assay: as above
Method in brief: as §1

Binder | SPOT peptide array binding signal intensity
KKEKKPPKIPKKVYT | 2

Biological target: ScPex13
Assay: as above
Method in brief: as §1

Binder | SPOT peptide array binding signal intensity
KKEKKPPKIPKKVYT | 11

Biological target: ScRvs167
Assay: as above
Method in brief: as §1

Binder | SPOT peptide array binding signal intensity
KKEKKPPKIPKKVYT | 2

Biological target: ScSho1
Assay: as above
Method in brief: as §1

Binder | SPOT peptide array binding signal intensity
KKEKKPPKIPKKVYT | 109

Biological target: ScSla1-D1-D2
Assay: as above
Method in brief: as §1

Binder | SPOT peptide array binding signal intensity
KKEKKPPKIPKKVYT | 10

Biological target: ScSla1-D3
Assay: as above
Method in brief: as §1

Binder | SPOT peptide array binding signal intensity
KKEKKPPKIPKKVYT | 14.5

Biological target: SpAbp1-D1
Assay: as above
Method in brief: as §1

Binder | SPOT peptide array binding signal intensity
KKEKKPPKIPKKVYT | 396

Biological target: SpBbc1
Assay: as above
Method in brief: as §1

Binder | SPOT peptide array binding signal intensity
KKEKKPPKIPKKVYT | 3.5

Biological target: SpBzz1-D1
Assay: as above
Method in brief: as §1

Binder | SPOT peptide array binding signal intensity
KKEKKPPKIPKKVYT | 158

Biological target: SpBzz1-D2
Assay: as above
Method in brief: as §1

Binder | SPOT peptide array binding signal intensity
KKEKKPPKIPKKVYT | 0.75

Biological target: SpCyk3
Assay: as above
Method in brief: as §1

Binder | SPOT peptide array binding signal intensity
KKEKKPPKIPKKVYT | ≤ 0

Biological target: SpHof1
Assay: as above
Method in brief: as §1

Binder | SPOT peptide array binding signal intensity
KKEKKPPKIPKKVYT | 1.75

Biological target: SpHof1-2
Assay: as above
Method in brief: as §1

Binder | SPOT peptide array binding signal intensity
KKEKKPPKIPKKVYT | 1

Biological target: SpHof1-3
Assay: as above
Method in brief: as §1

Binder | SPOT peptide array binding signal intensity
KKEKKPPKIPKKVYT | 6.25

Biological target: SpHse1
Assay: as above
Method in brief: as §1

Binder | SPOT peptide array binding signal intensity
KKEKKPPKIPKKVYT | 1.5

Biological target: SpLsb1
Assay: as above
Method in brief: as §1

Binder | SPOT peptide array binding signal intensity
KKEKKPPKIPKKVYT | 55

Biological target: SpLsb4
Assay: as above
Method in brief: as §1

Binder | SPOT peptide array binding signal intensity
KKEKKPPKIPKKVYT | ≤ 0

Biological target: SpMyo1
Assay: as above
Method in brief: as §1

Binder | SPOT peptide array binding signal intensity
KKEKKPPKIPKKVYT | 3.25

Biological target: SpNbp2
Assay: as above
Method in brief: as §1

Binder | SPOT peptide array binding signal intensity
KKEKKPPKIPKKVYT | ≤ 0

Biological target: SpPex13
Assay: as above
Method in brief: as §1

Binder | SPOT peptide array binding signal intensity
KKEKKPPKIPKKVYT | ≤ 0

Biological target: SpRvs167
Assay: as above
Method in brief: as §1

Binder | SPOT peptide array binding signal intensity
KKEKKPPKIPKKVYT | 8.33

Biological target: SpSla1-D1-D2
Assay: as above
Method in brief: as §1

Binder | SPOT peptide array binding signal intensity
KKEKKPPKIPKKVYT | 4

Biological target: SpSla1-D3
Assay: as above
Method in brief: as §1

Binder | SPOT peptide array binding signal intensity
KKEKKPPKIPKKVYT | 3.5
